In the library only some 28% were active in any assay of this set; here they are far more common.
Mac1 fbg inh = inhibitors of CD11b/CD18 adhesion to fibrinogen, primary screen, K562 cells, luminescence; Integrin beta-2 (Homo sapiens) + Integrin alpha-M (Homo sapiens), P05107+P11215; ATPlite luminescence; Mn2+ added to activate the integrin; inhibition, % at 10 µM; 93,000 compounds, 0.54% hits; AID 1497, 2009;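 active means primary inhibition of 50% or more at 10 µM, then 40% or more on retest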
CYP2C19 inh = blockers of cytochrome P450 2C19 activity – biochemical, luminescence, ADME assay, primary screen; inhibition, % at 5 µM; AID 778, 2007; 96,000 compounds, 21% hits; CYP2C19 Supersomes, luciferin-H EGE luminescence, 30 min;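 active means CYP2C19 inhibition above a set limit at 5 µM in the primary screen, cut at about 50% in these data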;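 further: plate controls were negative control wells for no effect and 2.5 mM tranylcypromine positive control for full effect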
CYP2C9 act = human CYP2C9 activators, primary screen, biochemical, luminescence; recombinant CYP2C9, luciferin-H conversion; stronger effect = higher value; factor 1 = untreated enzyme, 0 = blocked; activation factor at 5 µM; 96,000 compounds, 1.4% hits;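 active means activation factor of 2 or more for CYP2C9 at a 5 µM dose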;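 further: 0 = sulfaphenazole-blocked wells and 1 = vehicle-only wells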
Target sequence (P11712 whole entry, looked up): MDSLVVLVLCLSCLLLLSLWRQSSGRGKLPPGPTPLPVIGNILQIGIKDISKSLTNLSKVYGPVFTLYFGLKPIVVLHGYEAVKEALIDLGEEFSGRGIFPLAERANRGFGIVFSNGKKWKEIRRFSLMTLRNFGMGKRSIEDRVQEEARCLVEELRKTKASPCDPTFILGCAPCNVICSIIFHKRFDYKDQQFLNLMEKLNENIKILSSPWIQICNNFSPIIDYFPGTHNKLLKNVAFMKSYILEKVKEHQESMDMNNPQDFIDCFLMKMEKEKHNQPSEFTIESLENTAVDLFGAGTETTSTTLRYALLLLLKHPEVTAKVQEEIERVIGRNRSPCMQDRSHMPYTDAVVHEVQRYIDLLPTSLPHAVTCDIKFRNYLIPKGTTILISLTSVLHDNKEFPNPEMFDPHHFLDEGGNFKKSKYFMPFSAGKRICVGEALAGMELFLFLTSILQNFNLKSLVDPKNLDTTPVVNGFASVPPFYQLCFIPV
CYP2C9 inhib = blockers of cytochrome P450 2C9 activity – biochemical, luminescence, ADME assay, primary screen | CYP2C9 Supersomes, luciferin-H conversion | 96,000 compounds, 20% hits | inhibition, % at 5 µM;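 active means blocking of liver enzyme CYP2C9 beyond about 50% at 5 µM, limit read from the data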
CYP2C19 act = human CYP2C19 activators, primary screen, biochemical, luminescence; 96,000 tested, under 10 active; recombinant CYP2C19, luciferin-H EGE luminescence; stronger effect = higher value; 0 = fully inhibited enzyme, 1 = untreated enzyme; Cytochrome P450 2C19 (Homo sapiens), P33261; activation factor at 5 µM; AID 1025, 2008;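 active means activation factor of at least 2 at 5 µM in the primary screen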;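 further: 0 = wells with 2.5 mM tranylcypromine and 1 = vehicle-only wells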
CD11b adhes enh = enhancers of CD11b/CD18 adhesion to fibrinogen, primary screen, K562 cells, luminescence | Integrin beta-2 (Homo sapiens) + Integrin alpha-M (Homo sapiens), P05107+P11215 | ATPlite luminescence | activation, % at 10 µM | 93,000 compounds, 0.07% hits;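 active means 10 µM primary screen giving 50% or more activity, confirmed by 40% or more on retest at that dose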
Numbers without * were called inactive.

What do the screens show for `O=C(c1cccc2ccccc12)N1CCC(N2CCN(c3ccccc3)CC2)CC1`?
Mac1 fbg inh: -5; CYP2C19 inh: 16; CYP2C9 act: 1; CYP2C9 inhib: 0; CYP2C19 act: 0.8; CD11b adhes enh: 0

How did CCOC(=O)Cc1nnc(NC(=O)CSc2nnc3c4ccccc4n(C)c3n2)s1 do in these assays?
Mac1 fbg inh: 4; CYP2C19 inh: 96*; CYP2C9 act: 0.1; CYP2C9 inhib: 92*; CYP2C19 act: 0; CD11b adhes enh: -2

How did O=C(c1csc2ccccc12)N1CCN(c2ccccn2)CC1 do in these assays?
Mac1 fbg inh: 6; CYP2C19 inh: 40; CYP2C9 act: 1.2; CYP2C9 inhib: -15; CYP2C19 act: 0.6; CD11b adhes enh: -3

How did Clc1ccc(CSc2nnc(-c3ccccn3)n2Cc2ccco2)c(Cl)c1 do in these assays?
Mac1 fbg inh: -2; CYP2C19 inh: -4; CYP2C9 act: 1.1; CYP2C9 inhib: -12; CYP2C19 act: 1; CD11b adhes enh: -2

How did CN(C)CC(C)(C)NS(=O)(=O)c1ccc(Cl)cc1 do in these assays?
Mac1 fbg inh: 0; CYP2C19 inh: 56*; CYP2C9 act: 1; CYP2C9 inhib: -5; CYP2C19 act: 0.4; CD11b adhes enh: -3

How did COc1ccc(C(=O)Cn2c3ccccc3n3nc(CCC(=O)O)c(=O)nc23)cc1OC do in these assays?
Mac1 fbg inh: -29; CYP2C19 inh: 31; CYP2C9 act: 1.1; CYP2C9 inhib: -11; CYP2C19 act: 0.7; CD11b adhes enh: 1

How did O=C(CSc1nccn1-c1ncc(C(F)(F)F)cc1Cl)c1ccc(Br)cc1 do in these assays?
Mac1 fbg inh: 15; CYP2C19 inh: 93*; CYP2C9 act: 0.4; CYP2C9 inhib: 62*; CYP2C19 act: 0.1; CD11b adhes enh: -10

How did O=C(O)CCNc1cc2ccccc2cc1C(=O)O do in these assays?
Mac1 fbg inh: 5; CYP2C19 inh: 12; CYP2C9 act: 0.9; CYP2C9 inhib: 8; CYP2C19 act: 0.9; CD11b adhes enh: 1

Results for O=C(CSc1nnc(CNC(=O)c2ccccc2F)o1)c1ccccc1 ?
Mac1 fbg inh: -23; CYP2C19 inh: 30; CYP2C9 act: 0.6; CYP2C9 inhib: 37; CYP2C19 act: 0.7; CD11b adhes enh: 3

How did CCOC(=O)N1CCN(C(=O)c2cnn(-c3ccccc3)c2NC(=O)c2ccccc2F)CC1 do in these assays?
Mac1 fbg inh: 7; CYP2C19 inh: -10; CYP2C9 act: 1.2; CYP2C9 inhib: -24; CYP2C19 act: 1.1; CD11b adhes enh: 3

How did O=C(CSc1nnc(Cc2ccccc2)o1)Nc1ccc2c(c1)OCO2 do in these assays?
Mac1 fbg inh: -3; CYP2C19 inh: 60*; CYP2C9 act: 0.1; CYP2C9 inhib: 94*; CYP2C19 act: 0.4; CD11b adhes enh: 4

How did O=C(c1cccnc1)N1CCN(Cc2ccccc2Br)CC1 do in these assays?
Mac1 fbg inh: 3; CYP2C19 inh: 80*; CYP2C9 act: 1.1; CYP2C9 inhib: -5; CYP2C19 act: 0.2; CD11b adhes enh: -1

Results for COc1ccc(N/C=C(/C(C)=O)c2ccccc2)cc1 ?
Mac1 fbg inh: -16; CYP2C19 inh: 89*; CYP2C9 act: 0.1; CYP2C9 inhib: 90*; CYP2C19 act: 0.1; CD11b adhes enh: -7

What do the screens show for `Cc1ccc(NC(=O)c2ccc(N3CCOCC3)c([N+](=O)[O-])c2)cc1S(=O)(=O)N1CCOCC1`?
Mac1 fbg inh: 25; CD11b adhes enh: -2

Results for COC(=O)c1cccc(NS(C)(=O)=O)c1C ?
CYP2C19 inh: 3; CYP2C9 act: 1; CYP2C9 inhib: 0; CYP2C19 act: 1

How did CC1(C)CC(=O)C2=C(C1)OC(N)=C(C#N)C21CCC2(CC1)OCCO2 do in these assays?
Mac1 fbg inh: -10; CYP2C19 inh: 2; CYP2C9 act: 1; CYP2C9 inhib: 1; CYP2C19 act: 1; CD11b adhes enh: -4

Results for CCN(CC)C(=O)COc1ccc(-c2nnc(N3CCCCC3)c3ccccc23)cc1 ?
Mac1 fbg inh: 10; CYP2C19 inh: 52*; CYP2C9 act: 0.2; CYP2C9 inhib: 80*; CYP2C19 act: 0.5; CD11b adhes enh: 8

What do the screens show for `CS(=O)(=O)Nc1ccc(C(=O)NCCSC2CCCCC2)cc1`?
Mac1 fbg inh: -30; CYP2C19 inh: -4; CYP2C9 act: 0.9; CYP2C9 inhib: 7; CYP2C19 act: 1; CD11b adhes enh: -1

How did CCOC(=O)Nc1cc(C(=O)OC)ccc1C do in these assays?
Mac1 fbg inh: 3; CYP2C19 inh: 46; CYP2C9 act: 0.8; CYP2C9 inhib: 20; CYP2C19 act: 0.5; CD11b adhes enh: -2

What do the screens show for `O=C(N/N=C/c1ccc(Br)cc1)c1ccccc1-n1cccc1`?
Mac1 fbg inh: -2; CYP2C19 inh: 85*; CYP2C9 act: 0.5; CYP2C9 inhib: 54*; CYP2C19 act: 0.1; CD11b adhes enh: 0

How did COc1cc(-c2nc(-c3ccc4c(c3)-c3ccccc3S4(=O)=O)c(-c3ccccc3)[nH]2)cc(OC)c1OC do in these assays?
Mac1 fbg inh: 4; CYP2C19 inh: 50; CYP2C9 act: 0.6; CYP2C9 inhib: 43; CYP2C19 act: 0.5; CD11b adhes enh: 0

Results for Cc1[nH]c2ccccc2c1C(=O)C(=O)NCCC1=CCCCC1 ?
Mac1 fbg inh: 6; CD11b adhes enh: 0

How did CCOC(=O)CCSc1nnc(-c2cccnc2)n1-c1ccccc1OC do in these assays?
Mac1 fbg inh: -12; CYP2C19 inh: 54*; CYP2C9 act: 0.8; CYP2C9 inhib: 22; CYP2C19 act: 0.5; CD11b adhes enh: -2

What do the screens show for `Cc1cccc(Nc2nc(NC(C)C)nc(Oc3ccc(=O)n(C)n3)n2)c1`?
Mac1 fbg inh: -5; CYP2C19 inh: 16; CYP2C9 act: 0.5; CYP2C9 inhib: 53*; CYP2C19 act: 0.8; CD11b adhes enh: 0

How did Cc1sc(NC(=O)c2cccs2)nc1-c1ccccc1 do in these assays?
Mac1 fbg inh: 0; CYP2C19 inh: -6; CYP2C9 act: 1; CYP2C9 inhib: 4; CYP2C19 act: 1.1; CD11b adhes enh: 0

What do the screens show for `O=C1c2ccccc2C(=O)N1CCc1csc(-c2cccc(F)c2)n1`?
Mac1 fbg inh: -12; CYP2C19 inh: 100*; CYP2C9 act: 0.5; CYP2C9 inhib: 52*; CYP2C19 act: 0; CD11b adhes enh: -2

Screens deposited in PubChem by Sanford-Burnham Center for Chemical Genomics.
